Screening results as filed in PubChem.
Shown are actives, neighbours in structure and some others; about 6.2% of the full set was active somewhere.
VP16 counter: inhibits Gal4-VP16 luciferase reporter, ROR gamma counter-screen. 310,000 tested, 3.5% active. AID 2546. Drosophila S2 Gal4-VP16 UAS-luciferase, luminescence, 20 h. Potency, µM (top dose mostly 53.6 µM), without a hit: at the highest dose activity, negative = inhibition, hits mostly inhibitors;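 also: Gal4-VP16 expression switched on by copper sulfate through the metallothionein promoter; nearly all actives have a fitted effect of over 50% in size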
KinaseGlo FLuc: Kinase-Glo luciferase inhibition (counter-screen). Q27757. Kinase-Glo luciferase, ATP luminescence, 8 min. Potency, µM (titrated, usually from 38.3 µM), inactives show at the highest dose activity change, negative = inhibition, most hits filed as inhibitors. 200,000 tested, 0.28% active; also: nearly all actives have a fitted effect of over 60% in size
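Kinase-Glo luciferase light output from ATP and luciferin was measured with 10 uM ATP, within the enzyme's linear range. Buffer: 50 mM imidazole pH 7.2, 50 mM KCl, 7 mM MgCl2, 0.01% Tween 20, 0.05% BSA; luminescence read after 8 min at ambient temperature.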
RORgamma inh: ROR gamma (mouse) transcription inhibition. P51450. Drosophila S2 Gal4-RORgamma UAS-luciferase reporter, 20 h. Potency, µM (series often up to 53.6 µM), for inactives: top-dose activity change, negative = inhibition, usual class: inhibitors. 310,000 tested, 5.4% active; also: nearly all actives have a fitted effect of over 60% in size
Target sequence (P51450 whole entry, looked up, the tested form may be a part): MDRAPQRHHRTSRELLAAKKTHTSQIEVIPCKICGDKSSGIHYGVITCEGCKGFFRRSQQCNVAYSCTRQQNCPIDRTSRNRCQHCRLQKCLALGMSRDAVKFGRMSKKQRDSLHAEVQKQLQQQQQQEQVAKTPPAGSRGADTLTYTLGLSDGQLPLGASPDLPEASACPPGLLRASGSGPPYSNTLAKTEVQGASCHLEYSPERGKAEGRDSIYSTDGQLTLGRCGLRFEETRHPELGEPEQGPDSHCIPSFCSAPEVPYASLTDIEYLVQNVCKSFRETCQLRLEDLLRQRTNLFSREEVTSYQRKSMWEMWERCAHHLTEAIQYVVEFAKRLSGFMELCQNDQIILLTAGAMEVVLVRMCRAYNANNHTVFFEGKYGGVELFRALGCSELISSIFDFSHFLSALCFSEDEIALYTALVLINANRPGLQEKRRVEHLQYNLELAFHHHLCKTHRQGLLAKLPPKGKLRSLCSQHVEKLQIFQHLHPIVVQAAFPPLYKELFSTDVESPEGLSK
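Using a luciferase readout, inhibitors were identified by reduced reporter activity in Drosophila cells coexpressing a copper-inducible Gal4–ROR gamma fusion and UAS-driven Photinus luciferase, incubated 20 hr after 700 uM copper sulfate.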
Numbers without * were called inactive; ? = inconclusive; . = not tested or not shown; [ ] = dose if it differs, or a comment. Calls follow the shape of the dose curve; as a rule, active = well fitted curve in the direction sought with a large enough effect; inconclusive = small, poorly fitted or top-dose-only effect, or another doubt; inactive = no such curve, though single readings can be large; an effect the other way counts as inactive or inconclusive. % is scaled to controls: 0 for no effect and ±100 for the full control effect; potency is read from the fitted curve at half-maximal effect.

SMILES	VP16 counter	KinaseGlo FLuc	RORgamma inh
O=C(Cc1ccccc1)Nc1nc2ccc(Cl)cc2c2nc(-c3ccco3)nn12	6.2%	0.7%	-17.0%
Cc1cc(C)n2[nH]c(=O)c(N=Nc3ccccc3)c2n1	-4.1%	-5.3%	5.4%
O=C(CCCCCn1c(=S)[nH]c2cc3c(cc2c1=O)OCO3)N1CCN(C(=O)c2ccco2)CC1	8.6%	4.5%	-12.0%
O=C(NNC(=S)Nc1ccccc1Cl)c1ccccc1Br	?	.	7.94µM*
COc1ccc(C(=O)C2CCCN(C(=O)C3CCOCC3)C2)c(C)c1 (stereo not given)	-18.3%	0.6%	18.7%
O=C(Nc1ccc(O)c(C(=O)O)c1)c1cccc(NC(=O)c2ccco2)c1	?	.	-28.5%
Cn1c(CSCc2ccccc2Cl)n[nH]c1=S	-9.1%	-0.6%	-13.7%
Cc1ccc(NC(=O)c2ccc3c(c2)C(=O)N(c2cc(C)ccc2C)C3=O)nc1	-0.6%	.	-11.8%
CSCCC(NC(=O)COc1ccccc1)C(=O)NCCOc1ccc(C)cc1 (stereo not given)	2.0%	.	22.3%
COCCNC(=S)N/N=C/c1ccc(-c2ccc([N+](=O)[O-])cc2)o1	10µM*	.	4.47µM*
CCN(CC)CCn1c(NS(=O)(=O)c2ccc(Cl)cc2)nc2ccccc21	-4.0%	.	-8.1%
O=C(Nc1nccs1)c1ccc(-c2ccc(F)c(Cl)c2)o1	?	.	7.94µM*
C/C(=N/NC(=O)CNC(=O)c1ccccn1)c1cccc([N+](=O)[O-])c1	2.7%	-1.2%	21.3%
O=C(O)C1=C(OCc2ccccc2)C(=O)NCC1	1.2%	1.9%	1.9%
O=S(=O)(Nc1ccc(-c2cn3c(n2)SCC3)cc1)c1ccccc1F	12.2%	.	-1.0%
CC1CCN(C(=O)C(C)c2ccc([N+](=O)[O-])cc2)CC1 (stereo not given)	14.5%	0.5%	34.9%
CCN(CC)CC(=O)Nc1cccc(S(=O)(=O)N2CCCC2)c1	3.4%	.	31.1%
CCCN(CC1CC1)C(=S)Nc1ccc(Oc2ccccc2)cc1	8.91µM*	3.3%	12.6µM*
CCCCCCCCC(=O)N/N=C(\C)c1ccc(O)cc1O	?	0.1%	3.55µM*
O=C(c1ccncc1)N1CCC2(CC1)CN(c1cccc(-c3ccccc3)c1)C2	-16.1%	-1.5%	-17.5%
CC(C)NC(=S)N/N=C/c1ccc2c(c1)OCCO2	?	1.9%	2.24µM*
Cc1ccc(C)c(NC(=O)CSc2nnc(-c3ccccc3C)o2)c1	-3.7%	-5.0%	-14.2%
CCCCn1c(NCc2ccccn2)nc2ccccc21	12.6µM*	1.0%	7.08µM*
Cc1ccc(NC(=O)Nc2ccc3c(c2)nc(C)n3C)cc1	-24.2%	0.0%	-30.0%
O=C(CN1C(=O)c2ccccc2S1(=O)=O)c1ccc(F)cc1	5.01µM*	.	7.94µM*
SMILES	VP16 counter	KinaseGlo FLuc	RORgamma inh
CCN(CC)c1ccc(NC(=S)NCC2CCCO2)cc1 (stereo not given)	12.6µM*	0.5%	14.1µM*
Cc1[nH]c2ccccc2c1SCc1n[nH]c(=S)n1C	1.4%	.	-36.2%
COc1ccccc1C1NC=C([N+](=O)[O-])C=C1[N+](=O)[O-] (stereo not given)	?	-5.3%	-44.7%
CCN(CC)CCNC(=O)c1ccc(NC(=O)Cc2cccc3ccccc23)cc1	19.3%	.	5.6%
Cc1ccc2cc(/C=N/Nc3nc4ccccc4[nH]3)c(Cl)nc2c1	1.26µM*	6.31µM*	4.47µM*
COCCNC(=O)/C(C#N)=C/c1cc(C(C)C)c(OC)cc1C	20.1%	3.1%	24.9%
O=C(CNC(=S)N(Cc1ccccc1)Cc1ccccc1F)NCc1ccccc1	-11.0%	-0.5%	20.9%
COc1ccc(/C=C/c2ccc3cccc(O)c3n2)cc1Br	3.16µM*	.	2µM*
Cc1cccc(C(CC(=O)N2CCCCC2)c2ccccc2)c1O (stereo not given)	-5.8%	.	5.2%
CN(C(=S)Nc1ccccc1)c1ccccc1	6.1%	0.2%	-25.9%
O=C(N/N=C/C(Br)=C/c1ccccc1)c1ccncc1	-7.6%	.	-1.3%
COc1ccccc1C(=O)NCCN=C1NS(=O)(=O)c2ccccc21	8.6%	.	36.0%
C=CCOc1cccc(C(=O)Nc2ncn[nH]2)c1	?	.	22.4µM*
CC(/C=C/c1ccccc1F)=N\NC(=O)c1cccc(F)c1	5.01µM*	-0.4%	0.891µM*
CS(=O)(=O)c1nc(-c2cccs2)cc(C(F)(F)F)n1	4.47µM*	-0.5%	2µM*
COc1ccc(-c2cnnc(N/N=C/c3ccc(-c4ccc([N+](=O)[O-])cc4)o3)n2)cc1	-5.9%	-1.1%	-36.2%
O=C(CCN1C(=O)S/C(=C\c2ccc(F)cc2)C1=O)Nc1ccc(O)cc1C(=O)O	-1.5%	.	-17.2%
S=C(NC1CCCC1)NC1CC1	?	-2.3%	12.6µM*
Cc1ccc(S(=O)(=O)N(C)C)cc1NC(=O)c1cccnc1Oc1ccccc1	4.7%	.	?
Fc1ccc(-c2cn3cc(C(F)(F)F)cc(Cl)c3n2)cc1	-17.6%	-5.9%	-14.5%
Cc1cc(N2CCN(C)CC2)nc2ccc(NC(=O)CCC(=O)NCc3ccco3)cc12	-3.4%	-2.3%	-10.9%
Cc1ccc(N2C(=O)CC(Sc3nc(C)cc(C)n3)C2=O)cc1 (stereo not given)	-22.6%	.	?
COc1ccc(/C=C2\SC(=S)N(NC(=O)c3ccncc3)C2=O)cc1OC	5.7%	2.0%	0.3%
O=C(/C=C/c1ccccc1)NC(=S)N1CCSCC1	10µM*	-0.3%	7.94µM*
COc1ccccc1/C=N/NC(=O)CO	-12.7%[10 µM]	2.1%	-18.5%
SMILES	VP16 counter	KinaseGlo FLuc	RORgamma inh
Cn1c(=O)c2c(nc(NCc3ccco3)n2CCc2ccccc2)n(C)c1=O	7.94µM*	15.1%	12.6µM*
O=C(Nc1ccc(O)c2c(=O)cc(-c3ccccc3Cl)oc12)c1ccc(Br)cc1	5.4%	3.0%[39.9 µM]	-10.8%
CCOc1ccc(N=C2NC(=O)S/C2=C\c2ccc(N(C)C)cc2)cc1	-1.0%	-2.7%	-1.7%
C#C[C@]1(O)CC[C@H]2[C@H]3CCC4=Cc5oncc5C[C@]4(C)[C@@H]3CC[C@]21C	-6.8%	0.0%	0.2%
Cc1cc(C)n2[nH]c(=O)c(N=Nc3cccc(C(F)(F)F)c3)c2n1	?	-3.3%	12.6µM*
O=C(NNC(=O)c1cccs1)c1ccco1	-9.4%	-7.3%	-2.5%
CSC(=S)N/N=C/c1ccccc1	3.16µM*	0.8%	1.41µM*
Cc1ccccc1Nc1oc(-c2ccccc2)nc1-c1cccs1	-6.6%	-4.2%	23.7%
O=C(NNC(=S)NC(=O)c1ccco1)c1ccc(F)cc1	-6.2%	.	-9.4%
O=C(CSc1nc2ccc(N3CCOCC3)cc2c(=O)n1CCc1ccccc1)NCC1CCCO1 (stereo not given)	12.6µM*	1.9%	5.62µM*
COc1ccccc1/C=C/C=N/N1CCN(Cc2ccccc2)CC1	?	3.0%	8.7%
CCC1CC(CSc2ncn[nH]2)OC1=O (stereo not given)	11.9%	0.1%	1.5%
CC1(C(=O)CSc2n[nH]c(-c3ccccc3Cl)n2)CCC(=O)O1 (stereo not given)	2.0%	-3.8%	-13.5%
CN(CC(=O)Nc1cccc(F)c1)C(=O)CCCc1cccs1	-7.7%	.	4.9%
O=C(N/N=C/c1ccc(-c2ccccc2C(=O)O)o1)c1cccs1	2.9%	-10.6%	-31.5%
Cc1ccc(Nc2cc(C)nn2-c2nc(C)cc(C)n2)cc1	3.16µM*	0.5%	?
Cc1nonc1CC(=O)NC1CCCc2c1cnn2-c1ccc(F)cc1F (stereo not given)	0.8%	.	37.6%
CC(=O)N/C(N)=N/c1nc(=O)c2ccccc2s1	0.5%	.	-23.8%
CCOC(=O)c1c(C)n(-c2ccc(C)cc2)c2ccc(OCC(O)CNCCCO)cc12 (stereo not given)	?	0.1%	7.08µM*
CC(=O)Oc1ccc(/C=N/NC2=NS(=O)(=O)c3ccccc32)cc1	-7.0%	.	-26.5%
